Source: PubChem
Compounds with a hit are over-represented: about 19% of the library has one in this group of screens.
TDP1 cell noCPT: qHTS for Inhibitors of human tyrosyl-DNA phosphodiesterase 1 (TDP1): qHTS in cells in absence of CPT; DT40 Tdp1-/- hTDP1 cells, no CPT, ATP luminescence, 48 h; Potency, µM (highest dose often 46.2 µM), actives largely listed as inhibitors; 420,000 tested, 15% active; AID 686978, 2013; further: nearly all actives have a fitted effect of over 55% in size
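Camptothecin absent (DMSO only). Human TDP1-complemented DT40 knockout cells, 400 cells/well, 37 °C for minimum 48 hr; ATP measured via CellTiter-Glo, 30 min dark incubation, luminescence.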
uPA generation: inhibitors of cell surface uPA generation; cell surface uPA generation assay, qHTS; Potency, µM (top dose mostly 38.3 µM), usual class: inhibitors; 330,000 tested, 0.31% active; active means well fitted inhibition curve with a large enough effect; inconclusive means small, poorly fitted or top-dose-only effect; inactive means no such curve, though single readings can be large or run the other way; tested in mouse RAW 264.7 cells; further: nearly all actives have a fitted effect of over 55% in size
IL1B secr inh: blocks inflammasome-driven IL-1 beta release | THP-1 LPS/ATP IL-1B secretion, AlphaLISA, 16 h; hits give low values | 360,000 tested, 4.7% active | activity change, % at 57.5 µM; in the data active means activity change below about -50%; inconclusive means mostly about -30% to -49%
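Secreted IL-1B measured by AlphaLISA bead assay after 16 h compound exposure of THP-1 cells; compounds (final up to 57.5 uM) added 1 h before LPS (250 ng/mL) and ATP (1.25 mM) stimulation; lower signal means less secretion.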
HT1080-NT tox: kills 2HG-producing HT-1080-NT fibrosarcoma cells; HT-1080-NT fibrosarcoma viability, CellTiter-Glo ATP luminescence, 48 h; Potency, µM (top dose mostly 46.1 µM), usual class: cytotoxic; 360,000 tested, 1.6% active;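 further: NT is the 2HG producing partner of a matched IDH1 knockdown line; nearly all actives have a fitted effect of over 55% in size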
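HT-1080-NT fibrosarcoma cells (2HG-overproducing), 750 cells/well in RPMI with 5% FBS, dosed after 2 h and incubated 48 h at 37C. CellTiter-Glo luminescence normalized to DMSO and no-cell wells; concentration-response curves fitted and classed.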
TDP1 cell CPT: DT40-hTDP1 cell growth loss with CPT. AID 686979. chicken DT40 Tdp1-/-;hTDP1 cells + 20 nM CPT, ATP luminescence, 48 h. Potency, µM (highest dose often 46.2 µM), actives largely listed as inhibitors. 420,000 tested, 12% active; further: nearly all actives have a fitted effect of over 55% in size
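Cell growth measured by CellTiter-Glo luminescence after a minimum 48 h, 37 C compound exposure with 20 nM CPT in Tdp1-knockout DT40 cells stably expressing hTDP1, seeded 400/well; qHTS titration format.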
HT1080 IDH1KD tx: HT-1080 IDH1 knockdown cell toxicity (counter line) | HT-1080 IDH1 knockdown viability, ATP luminescence, 48 h | Potency, µM (doses to about 46.1 µM), hits mostly cytotoxic | 360,000 tested, 2% active | AID 686971
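CellTiter-Glo luminescence after 48 h compound exposure at 37 degrees C of IDH1-knockdown HT-1080 cells in 5% FBS RPMI. %Activity scaled between DMSO wells and cell-free media wells, with curves fitted and assigned curve classes.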
Hits are given with their value. Unless noted, the call rests on the fitted dose curve; in most records, active means well fitted curve in the direction sought with a large enough effect; inconclusive means small, poorly fitted or top-dose-only effect, or another doubt; inactive means no such curve, though single readings can be large; an effect the other way counts as inactive or inconclusive.

`COCc1cccc(-c2csc(C(C)(O)c3cccc(F)c3)n2)c1` (stereo not drawn) gave TDP1 cell noCPT inconclusive, IL1B secr inh inactive, HT1080-NT tox inactive, TDP1 cell CPT inconclusive and HT1080 IDH1KD tx inconclusive.
For COc1ccccc1N1CCN(C(=O)c2[nH]c(C(F)(F)F)nc2-c2ccccc2)CC1 the results were TDP1 cell noCPT 5.8µM, IL1B secr inh inactive, HT1080-NT tox 1.3µM, TDP1 cell CPT 6.5µM and HT1080 IDH1KD tx 0.82µM.
Nc1nc2c(ncn2C2OC(COC(=O)c3ccccc3)C(OC(=O)c3ccccc3)C2OC(=O)c2ccccc2)c(=O)[nH]1 (stereo not drawn) was read as TDP1 cell noCPT 20.6µM and TDP1 cell CPT inconclusive.
Screening C[C@@H]1CN([C@@H](C)CO)S(=O)(=O)c2ccc(Br)cc2O[C@@H]1CN(C)C(=O)c1ccc(F)cc1 returned TDP1 cell noCPT inconclusive, IL1B secr inh inactive, HT1080-NT tox inactive, TDP1 cell CPT 20.6µM and HT1080 IDH1KD tx inactive.
For CCOC(=O)c1ccc(/[N+]([O-])=C/c2ccccc2)cc1 the results were TDP1 cell noCPT inconclusive, uPA generation inactive, IL1B secr inh inactive, HT1080-NT tox inactive, TDP1 cell CPT 13µM and HT1080 IDH1KD tx inactive.
CCOC(=O)[C@]12CCCC=C1N(Cc1ccc(Cl)cc1Cl)C(=O)[C@H](CC(=O)NCCCCc1ccccc1)C2 was read as TDP1 cell noCPT inconclusive, IL1B secr inh inactive, HT1080-NT tox inconclusive, TDP1 cell CPT inconclusive and HT1080 IDH1KD tx inconclusive.
For NC(=NCCc1c[nH]c2ccccc12)NS(=O)(=O)c1ccc(F)cc1 the results were TDP1 cell noCPT inconclusive, uPA generation inactive, IL1B secr inh inactive, HT1080-NT tox inactive, TDP1 cell CPT inconclusive and HT1080 IDH1KD tx inactive.
Cc1sc(N/N=C/c2cccnc2)nc1-c1ccccc1 was read as TDP1 cell noCPT inconclusive, uPA generation inactive, IL1B secr inh inconclusive, HT1080-NT tox inactive, TDP1 cell CPT inactive and HT1080 IDH1KD tx inconclusive.
Screening COc1ccccc1C(CNC(=O)c1cccc(S(=O)(=O)N2c3ccccc3CC2C)c1)N(C)C (stereo not drawn) returned TDP1 cell noCPT 15µM, uPA generation inconclusive, IL1B secr inh -54, HT1080-NT tox inconclusive, TDP1 cell CPT inconclusive and HT1080 IDH1KD tx inactive.
`OC(COCC1CC=CCC1)Cn1cnc2ccccc21` (stereo not drawn) gave TDP1 cell noCPT inactive, uPA generation inactive, IL1B secr inh inactive, HT1080-NT tox inactive, TDP1 cell CPT inactive and HT1080 IDH1KD tx inactive.
CCCCCCCCN1C(=O)[C@H](CC(=O)N2CCN(C(=O)C3CC3)CC2)C[C@@]2(C(=O)OC)CC(C)(C)CC=C12 was read as TDP1 cell noCPT 15µM, IL1B secr inh -60, HT1080-NT tox inconclusive, TDP1 cell CPT 15µM and HT1080 IDH1KD tx inconclusive.
`Cc1cc(C)c2c(=O)nc(SCc3ccccc3C)n(C3CC3)c2n1` gave TDP1 cell noCPT inactive and TDP1 cell CPT inactive.
Cc1sc2c(c1C)C(O)=C(C(=O)Nc1ccccc1)S(=O)(=O)N2C was read as TDP1 cell noCPT inconclusive, uPA generation inactive, IL1B secr inh inactive, HT1080-NT tox inactive, TDP1 cell CPT inconclusive and HT1080 IDH1KD tx inactive.
CCOC(=O)c1c(C)oc2ccc(NS(=O)(=O)c3ccc(C(=O)O)cc3)cc12 was read as TDP1 cell noCPT inactive, uPA generation inactive, IL1B secr inh inactive, HT1080-NT tox inactive, TDP1 cell CPT inactive and HT1080 IDH1KD tx inactive.
O=S(c1ccc2ccccc2c1)c1cnns1 (stereo not drawn) was read as TDP1 cell noCPT 2.6µM, uPA generation inactive, IL1B secr inh -111, HT1080-NT tox inconclusive, TDP1 cell CPT 1µM and HT1080 IDH1KD tx inconclusive.
Screening COCCNC(=O)Cc1c(C)c2cc3c(cc2oc1=O)OC(C)(C)CC3 returned TDP1 cell noCPT inconclusive, uPA generation inactive, IL1B secr inh inactive, HT1080-NT tox inactive, TDP1 cell CPT inconclusive and HT1080 IDH1KD tx inactive.
Screening O=C1CC(N2CCN(Cc3ccc4c(c3)OCO4)CC2)C(=O)N1c1cccc(Cl)c1 (stereo not drawn) returned TDP1 cell noCPT inactive, uPA generation inactive, IL1B secr inh inactive, HT1080-NT tox inactive, TDP1 cell CPT inactive and HT1080 IDH1KD tx inactive.
O=C(/C=C/c1cccc(O)c1)c1ccc(N2CCOCC2)cc1 was read as TDP1 cell noCPT 14.6µM, uPA generation 10µM, IL1B secr inh -94.5, HT1080-NT tox inactive, TDP1 cell CPT inconclusive and HT1080 IDH1KD tx inactive.
